Reference: PubChem BioAssay (Tox21)
Several values for one entry are separate records, joined by “and”; a condition that tells them apart may be missing. Identical values can stand only once. Records with an inconclusive call do not appear. Where a call stands in place of a potency, no number is given. A structure can be active in one record and inactive in another. Activity calls are given as the source filed them. Calls come from the whole dose curve.
Potency is the fitted concentration of half-maximal effect.

Assay: qHTS assay for small molecule agonists of the p53 signaling pathway - cell viability (AID 651633); note: nearly all actives have a fitted effect of over 30% in size
Conditions: p53RE-bla HCT-116 viability, ATP luminescence, 16 h; series mostly up to 83.3 µM
From the text: National Center for Advancing Translational Sciences [NCATS]
NIH Chemical Genomics Center [NCGC]
U.S. Environmental Protection Agency [EPA]
National Institutes of Environmental Health Sciences [NIEHS]
National Toxicology Program [NTP]
U.S. Food and Drug Administration [FDA]
p53, a tumor suppressor protein, is activated following cellular insult, including DNA damage and other cellular stresses. The activation of p53 regulates cell fate by inducing DNA repair, cell cycle arrest, apoptosis, or cellular senescence. The activation of p53, therefore, is a good indicator of DNA damage and other cellular stresses. […] The activation of the reporter gene under culture conditions can be detected by fluorescence intensity. This cell line was used to screen the Tox21 compound library in a 1536-well plate format and to identify agonists that activate the p53 signaling pathway.
Tox21 Assay Protocol Summary:
The p53RE-bla cells were dispensed at 4,000 cells/5 ul/well in 1536-well black wall/clear bottom plates using a Multidrop dispenser. After the assay plates were incubated at a 37 C/5% CO2 incubator for 5 hours, 23 nL of compounds dissolved in DMSO, positive controls or DMSO only was transferred to the assay plate by a pin tool. The plates were incubated at 37 C for 16 hours. After 1 uL of LiveBLAzerTM B/G FRET substrate was added using a Flying Reagent Dispenser, the plates were incubated at room temperature for 2 hours, and fluorescence intensity was measured by an Envision plate reader.
For cell viability readout that measures cytotoxicity, 4 ul/well of CellTiter-Glo reagent was added into the assay plates using a Flying Reagent Dispenser. After 30 min incubation at room temperature, the luminescence intensity in the plates was measured using a ViewLux plate reader.
With `CCn1cc(C(=O)O)c(=O)c2cc(F)c(N3CCNCC3)nc21` the Potency was “inactive”. With `CC1=CC(O)CC(C)(C)C1` (stereo not given) the Potency was “inactive”. With `ON(Cc1ccccc1)Cc1ccccc1` the Potency was “inactive”. With `COCc1c(C(C)C)nc(C(C)C)c(/C=C/[C@@H](O)C[C@@H](O)CC(=O)O)c1-c1ccc(F)cc1` the Potency was “inactive”. For `CO[C@H]1C=CO[C@@]2(C)Oc3c(C)c(O)c4c(O)c(c5c(c4c3C2=O)=NC2(CCN(CC(C)C)CC2)N=5)NC(=O)/C(C)=C\C=C/[C@H](C)[C@H](O)[C@@H](C)[C@@H](O)[C@@H](C)[C@H](OC(C)=O)[C@@H]1C`, the Potency was “inactive”. For `CCCCN(CCCC)C(=S)SSC(=S)N(CCCC)CCCC`, the Potency was “inactive”. With `COC(OC)(C(=O)c1ccccc1)c1ccccc1` the Potency was “inactive”. With `Cc1occc1C(=O)Nc1ccc(C(=O)N2CCC(F)(F)/C(=C\C(=O)N3CCC(N4CCCCC4)CC3)c3ccccc32)cc1` the Potency was “inactive”. With `CC(=O)[C@H]1CC[C@H]2[C@@H]3C[C@H](C)C4=CC(=O)CC[C@]4(C)[C@H]3[C@@H](O)C[C@]12C` the Potency was “inactive”. With `Cc1oncc1C(=O)Nc1ccc(C(F)(F)F)cc1` the Potency was “inactive”. In the case of `CC(Cl)C(Cl)Cl` (stereo not given), the Potency is reported as “inactive”. In the case of `CC1=C(C=O)C(C)(C)CCC1`, the Potency is reported as “inactive”. In the case of `Nc1ccc(C(=O)OCCCOC(=O)c2ccc(N)cc2)cc1`, the Potency is reported as “inactive”. With `CC1=CC(=O)CC(C)(C)C1(O)/C=C/C(C)=C\C(=O)O` (stereo not given) the Potency was “inactive”. For `CC1=NN(c2ccc(C(=O)O)cc2)C(=O)C1`, the Potency was “inactive”. In the case of `O=C(CCCCCCCCC#CI)Oc1ccccc1`, the Potency is reported as “inactive”. In the case of `C=CC(=C)CCCC(C)(C)OC(C)=O`, the Potency is reported as “inactive”. With `Cc1cc(O)c(C(C)C)cc1Cl` the Potency was “inactive and 54.5 µM (active)”. For `Nc1nc(Cl)nc2c1ncn2[C@@H]1O[C@H](CO)[C@@H](O)[C@@H]1F`, the Potency was 0.133 µM (active). In the case of `CC(C)CCCCCCOC(=O)CCCCC(=O)OCCCCCCC(C)C`, the Potency is reported as “inactive”. For `O=C(NCCCN1CCOCC1)c1ccc(Cl)cc1`, the Potency was “inactive”. For `Cc1c(C(=O)NN2CCCCC2)nn(-c2ccc(Cl)cc2Cl)c1-c1ccc(Cl)cc1`, the Potency was 23.7 µM (active). With `O=C(CCCCCCC(=O)Nc1ccccc1)NO` the Potency was “inactive”. For `O=[N+]([O-])c1cccc(S(=O)(=O)NCCNS(=O)(=O)c2cccc([N+](=O)[O-])c2)c1`, the Potency was “inactive”. With `CCCCN(CCCC)CCCOC(=O)c1ccc(N)cc1` the Potency was “inactive”. In the case of `O=C(CCC1CCN(Cc2ccccc2)CC1)c1ccc2c(c1)NCCCC2`, the Potency is reported as “inactive”. In the case of `C[N+]1(C)CCC(=C(c2ccccc2)c2ccccc2)CC1`, the Potency is reported as “inactive”. With `CCCCCCCC/C=C\CCCCCCCC(=O)OC` the Potency was “inactive”. In the case of `CCCC(=O)O[C@]1(C(=O)COC(=O)CC)CC[C@H]2[C@@H]3CCC4=CC(=O)CC[C@]4(C)[C@H]3[C@@H](O)C[C@@]21C`, the Potency is reported as “inactive”. With `CCOc1cc(N)c(Cl)cc1C(=O)NCC1CN(Cc2ccc(F)cc2)CCO1` (stereo not given) the Potency was “inactive”. In the case of `OC(CCCN1CCCCC1)(c1ccccc1)c1ccccc1`, the Potency is reported as “inactive”. For `Nc1ccc(S(=O)(=O)O)cc1`, the Potency was “inactive”. For `CC(COc1ccc(C(C)(C)C)cc1)OS(=O)OCCCl` (stereo not given), the Potency was “inactive”. In the case of `CC1CC(O)CC(C)(C)C1` (stereo not given), the Potency is reported as “inactive”. In the case of `O=C1NCCN1`, the Potency is reported as “inactive”. For `CCOC(=O)CC(=O)C(=O)OCC`, the Potency was “inactive”. In the case of `C=CC(C)(O)CCCC(C)CCCC(C)CCCC(C)C` (stereo not given), the Potency is reported as “inactive”. In the case of `CCOC(=O)[C@@H](C)Oc1ccc(Oc2nc3ccc(Cl)cc3o2)cc1`, the Potency is reported as “inactive”. With `CC1CC(=O)NN=C1c1ccc(NCC(C)(C)NCC(O)COc2cc(Cl)ccc2C#N)cc1` (stereo not given) the Potency was “inactive”. In the case of `O=Cc1c(Cl)cccc1Cl`, the Potency is reported as “inactive”.
